Test [1] addresses Protein kinase C gamma type (Homo sapiens) (UniProt P05129). The settings on record: at 1 µM.
In test [2] the target is T1, Protein kinase C iota type (Homo sapiens) (UniProt P41743).
T1 sequence (whole entry): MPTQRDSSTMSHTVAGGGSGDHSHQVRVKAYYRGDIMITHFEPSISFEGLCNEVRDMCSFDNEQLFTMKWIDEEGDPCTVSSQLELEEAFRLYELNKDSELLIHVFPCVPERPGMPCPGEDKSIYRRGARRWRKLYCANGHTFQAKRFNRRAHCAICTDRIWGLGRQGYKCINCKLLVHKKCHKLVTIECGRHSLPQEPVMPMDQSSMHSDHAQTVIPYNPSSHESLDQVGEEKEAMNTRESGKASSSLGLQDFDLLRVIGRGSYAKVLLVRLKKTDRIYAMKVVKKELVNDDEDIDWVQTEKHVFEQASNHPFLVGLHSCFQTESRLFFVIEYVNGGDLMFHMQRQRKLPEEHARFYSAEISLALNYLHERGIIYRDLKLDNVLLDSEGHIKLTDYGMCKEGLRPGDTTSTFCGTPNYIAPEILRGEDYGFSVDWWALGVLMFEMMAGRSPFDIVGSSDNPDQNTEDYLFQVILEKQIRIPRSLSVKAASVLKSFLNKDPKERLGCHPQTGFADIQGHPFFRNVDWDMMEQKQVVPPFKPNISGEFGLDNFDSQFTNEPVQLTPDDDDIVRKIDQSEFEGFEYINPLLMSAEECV
The settings on record: at 0.1 µM.

For test [3], the target named is T1, Protein kinase C iota type (Homo sapiens). The settings on record: at 1 µM.
Test [4] addresses Protein kinase C theta type (Homo sapiens) (UniProt Q04759). To be noted: at 0.1 µM.
The target is the same in test [5]. To be noted: at 1 µM.
The target in test [6] is Protein kinase C beta type (Homo sapiens) (UniProt P05771). The settings on record: at 0.1 µM.
Chain of Protein kinase C beta type (Homo sapiens) (P05771 2-671 limits assumed): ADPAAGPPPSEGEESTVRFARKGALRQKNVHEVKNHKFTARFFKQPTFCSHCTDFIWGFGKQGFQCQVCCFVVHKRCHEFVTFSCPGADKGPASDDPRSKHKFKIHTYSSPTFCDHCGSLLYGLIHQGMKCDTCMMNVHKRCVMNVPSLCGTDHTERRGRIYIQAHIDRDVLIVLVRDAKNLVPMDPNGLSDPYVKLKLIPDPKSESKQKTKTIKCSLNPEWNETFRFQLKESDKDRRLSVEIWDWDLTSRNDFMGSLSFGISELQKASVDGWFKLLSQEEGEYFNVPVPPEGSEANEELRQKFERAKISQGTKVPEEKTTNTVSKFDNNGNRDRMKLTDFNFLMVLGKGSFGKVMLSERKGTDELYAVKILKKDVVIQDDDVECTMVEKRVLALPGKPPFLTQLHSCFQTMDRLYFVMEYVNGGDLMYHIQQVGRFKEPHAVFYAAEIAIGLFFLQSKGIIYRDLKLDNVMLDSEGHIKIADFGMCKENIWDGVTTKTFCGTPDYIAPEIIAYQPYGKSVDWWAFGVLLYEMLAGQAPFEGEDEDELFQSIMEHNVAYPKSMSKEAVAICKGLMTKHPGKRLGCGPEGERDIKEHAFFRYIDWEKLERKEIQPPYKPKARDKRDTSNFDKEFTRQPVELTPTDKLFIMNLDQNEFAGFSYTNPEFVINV
For test [7] the target is unchanged. To be noted: at 1 µM.
The target of test [8] is T2, Serine/threonine-protein kinase D1 (Homo sapiens) (UniProt Q15139).
T2 sequence (whole entry): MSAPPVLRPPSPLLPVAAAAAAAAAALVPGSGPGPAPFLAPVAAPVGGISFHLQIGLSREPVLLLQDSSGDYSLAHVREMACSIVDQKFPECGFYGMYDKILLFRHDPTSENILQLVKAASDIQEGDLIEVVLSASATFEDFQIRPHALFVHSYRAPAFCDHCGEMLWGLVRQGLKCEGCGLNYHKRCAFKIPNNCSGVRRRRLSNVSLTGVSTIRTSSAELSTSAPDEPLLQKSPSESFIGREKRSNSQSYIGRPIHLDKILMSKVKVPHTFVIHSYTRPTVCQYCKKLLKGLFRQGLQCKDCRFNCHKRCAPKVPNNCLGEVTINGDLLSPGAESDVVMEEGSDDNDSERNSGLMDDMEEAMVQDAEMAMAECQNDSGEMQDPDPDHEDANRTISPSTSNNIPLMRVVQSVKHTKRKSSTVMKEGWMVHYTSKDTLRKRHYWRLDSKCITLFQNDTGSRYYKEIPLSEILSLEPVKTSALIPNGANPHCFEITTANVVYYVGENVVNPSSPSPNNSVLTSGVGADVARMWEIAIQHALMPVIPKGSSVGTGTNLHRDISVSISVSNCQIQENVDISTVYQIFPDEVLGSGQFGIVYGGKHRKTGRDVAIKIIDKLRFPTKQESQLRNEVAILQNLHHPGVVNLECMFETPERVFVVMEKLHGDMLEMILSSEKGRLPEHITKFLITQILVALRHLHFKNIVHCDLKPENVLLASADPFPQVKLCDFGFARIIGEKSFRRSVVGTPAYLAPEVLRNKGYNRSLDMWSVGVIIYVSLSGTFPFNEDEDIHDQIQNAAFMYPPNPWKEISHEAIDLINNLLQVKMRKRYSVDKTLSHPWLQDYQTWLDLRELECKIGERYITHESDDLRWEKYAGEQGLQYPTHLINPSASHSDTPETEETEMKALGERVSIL
The settings on record: at 0.1 µM.

The target in test [9] is T2, Serine/threonine-protein kinase D1 (Homo sapiens). To be noted: at 1 µM.
Test [10] has as its target T3, Serine/threonine-protein kinase D2 (Homo sapiens) (UniProt Q9BZL6).
T3 sequence (whole entry): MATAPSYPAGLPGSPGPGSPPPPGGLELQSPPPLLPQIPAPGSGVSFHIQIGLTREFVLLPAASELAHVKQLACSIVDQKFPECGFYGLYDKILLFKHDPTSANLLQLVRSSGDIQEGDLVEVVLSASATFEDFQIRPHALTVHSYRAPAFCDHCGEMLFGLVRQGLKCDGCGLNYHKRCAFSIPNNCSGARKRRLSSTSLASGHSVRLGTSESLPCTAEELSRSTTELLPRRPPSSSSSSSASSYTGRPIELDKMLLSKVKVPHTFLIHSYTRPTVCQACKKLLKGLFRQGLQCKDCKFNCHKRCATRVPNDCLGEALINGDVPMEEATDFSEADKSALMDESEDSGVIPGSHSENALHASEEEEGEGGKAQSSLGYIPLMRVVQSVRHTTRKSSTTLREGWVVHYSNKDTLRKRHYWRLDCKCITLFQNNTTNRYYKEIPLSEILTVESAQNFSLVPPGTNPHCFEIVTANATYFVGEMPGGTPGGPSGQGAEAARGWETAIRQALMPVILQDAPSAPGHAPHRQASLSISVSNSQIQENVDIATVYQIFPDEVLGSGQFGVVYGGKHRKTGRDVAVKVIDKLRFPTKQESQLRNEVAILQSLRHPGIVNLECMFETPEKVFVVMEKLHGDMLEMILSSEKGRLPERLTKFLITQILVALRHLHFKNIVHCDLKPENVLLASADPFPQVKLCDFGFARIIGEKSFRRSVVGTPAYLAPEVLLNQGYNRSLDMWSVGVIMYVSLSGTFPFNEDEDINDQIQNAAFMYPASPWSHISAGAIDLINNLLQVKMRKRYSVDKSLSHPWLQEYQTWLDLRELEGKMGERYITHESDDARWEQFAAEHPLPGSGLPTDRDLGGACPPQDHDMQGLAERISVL
The settings on record: at 0.1 µM.

Test [11] concerns the target T3, Serine/threonine-protein kinase D2 (Homo sapiens). The settings on record: at 1 µM.
Test [12] deals with T4, Serine/threonine-protein kinase D3 (Homo sapiens) (UniProt O94806).
T4 sequence (whole entry): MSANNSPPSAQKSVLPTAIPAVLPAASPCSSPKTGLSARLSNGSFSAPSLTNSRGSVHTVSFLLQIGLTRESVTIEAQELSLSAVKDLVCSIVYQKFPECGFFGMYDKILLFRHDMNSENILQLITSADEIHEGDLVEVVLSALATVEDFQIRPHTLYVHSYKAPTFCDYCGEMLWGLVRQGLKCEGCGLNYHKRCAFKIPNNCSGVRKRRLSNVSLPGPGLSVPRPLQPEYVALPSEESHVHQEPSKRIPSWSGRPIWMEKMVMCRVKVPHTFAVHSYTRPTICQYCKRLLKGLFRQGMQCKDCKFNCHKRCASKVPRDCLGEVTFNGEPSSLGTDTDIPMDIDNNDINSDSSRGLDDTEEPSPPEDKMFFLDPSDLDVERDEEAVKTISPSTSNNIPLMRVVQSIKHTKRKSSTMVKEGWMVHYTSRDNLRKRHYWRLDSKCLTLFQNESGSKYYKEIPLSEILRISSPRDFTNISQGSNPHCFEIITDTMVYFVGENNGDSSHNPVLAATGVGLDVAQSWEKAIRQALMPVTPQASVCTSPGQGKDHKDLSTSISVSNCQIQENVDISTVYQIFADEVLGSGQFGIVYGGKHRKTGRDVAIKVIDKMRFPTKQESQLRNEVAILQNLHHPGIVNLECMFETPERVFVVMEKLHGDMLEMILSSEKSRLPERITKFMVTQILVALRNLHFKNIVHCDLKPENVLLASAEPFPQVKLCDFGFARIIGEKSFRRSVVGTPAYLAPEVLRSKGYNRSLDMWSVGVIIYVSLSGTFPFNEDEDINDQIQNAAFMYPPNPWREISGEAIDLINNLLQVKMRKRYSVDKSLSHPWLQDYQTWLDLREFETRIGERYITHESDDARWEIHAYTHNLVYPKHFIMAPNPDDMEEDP
To be noted: at 0.1 µM.

The target of test [13] is T4, Serine/threonine-protein kinase D3 (Homo sapiens). The settings on record: at 1 µM.
Test [14] concerns the target T5, cGMP-dependent protein kinase 1 (Homo sapiens) (UniProt Q13976).
T5 sequence (whole entry): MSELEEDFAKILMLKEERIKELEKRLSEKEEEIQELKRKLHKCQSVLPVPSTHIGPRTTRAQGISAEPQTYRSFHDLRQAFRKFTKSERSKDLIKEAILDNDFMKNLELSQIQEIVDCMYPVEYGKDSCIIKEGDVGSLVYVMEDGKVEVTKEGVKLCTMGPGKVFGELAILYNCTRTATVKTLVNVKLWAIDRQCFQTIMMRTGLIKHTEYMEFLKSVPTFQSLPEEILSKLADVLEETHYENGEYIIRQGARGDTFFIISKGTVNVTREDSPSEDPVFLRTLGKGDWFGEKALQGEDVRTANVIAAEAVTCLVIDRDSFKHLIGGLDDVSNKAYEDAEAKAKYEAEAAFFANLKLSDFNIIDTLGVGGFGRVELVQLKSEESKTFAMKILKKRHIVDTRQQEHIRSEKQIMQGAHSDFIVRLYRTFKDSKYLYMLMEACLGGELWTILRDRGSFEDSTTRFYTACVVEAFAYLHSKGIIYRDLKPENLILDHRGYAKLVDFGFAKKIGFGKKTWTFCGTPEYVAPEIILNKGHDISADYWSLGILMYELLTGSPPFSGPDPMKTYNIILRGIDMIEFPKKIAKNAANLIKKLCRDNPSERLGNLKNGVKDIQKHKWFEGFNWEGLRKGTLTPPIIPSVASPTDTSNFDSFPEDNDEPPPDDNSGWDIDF
To be noted: at 0.1 µM.

The target in test [15] is T5, cGMP-dependent protein kinase 1 (Homo sapiens). To be noted: at 1 µM.
Test [16] concerns the target T6, cGMP-dependent protein kinase 2 (Homo sapiens) (UniProt Q13237).
T6 sequence (whole entry): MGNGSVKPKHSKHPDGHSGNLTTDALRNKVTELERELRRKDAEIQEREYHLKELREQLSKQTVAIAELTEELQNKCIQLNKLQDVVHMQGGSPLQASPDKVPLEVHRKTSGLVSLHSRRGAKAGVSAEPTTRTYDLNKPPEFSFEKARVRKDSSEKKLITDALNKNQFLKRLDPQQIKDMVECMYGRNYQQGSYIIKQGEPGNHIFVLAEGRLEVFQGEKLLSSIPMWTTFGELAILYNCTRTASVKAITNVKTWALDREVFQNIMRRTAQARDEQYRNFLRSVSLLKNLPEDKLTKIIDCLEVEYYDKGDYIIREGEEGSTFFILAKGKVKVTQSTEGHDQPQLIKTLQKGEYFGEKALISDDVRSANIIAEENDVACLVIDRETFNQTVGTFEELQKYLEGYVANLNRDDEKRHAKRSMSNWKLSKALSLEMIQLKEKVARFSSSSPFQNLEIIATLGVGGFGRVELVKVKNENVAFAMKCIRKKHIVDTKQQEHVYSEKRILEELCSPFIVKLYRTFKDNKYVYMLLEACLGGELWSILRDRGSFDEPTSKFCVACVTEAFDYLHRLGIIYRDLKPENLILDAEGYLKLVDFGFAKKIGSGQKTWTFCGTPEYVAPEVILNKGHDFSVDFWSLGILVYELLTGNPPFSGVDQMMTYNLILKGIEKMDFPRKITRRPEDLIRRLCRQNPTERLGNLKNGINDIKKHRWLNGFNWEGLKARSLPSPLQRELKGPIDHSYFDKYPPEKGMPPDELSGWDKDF
To be noted: at 0.1 µM.

Test [17] deals with T6, cGMP-dependent protein kinase 2 (Homo sapiens). The settings on record: at 1 µM.
Test [18] deals with T7, cAMP-dependent protein kinase catalytic subunit PRKX (Homo sapiens) (UniProt P51817).
T7 sequence (whole entry): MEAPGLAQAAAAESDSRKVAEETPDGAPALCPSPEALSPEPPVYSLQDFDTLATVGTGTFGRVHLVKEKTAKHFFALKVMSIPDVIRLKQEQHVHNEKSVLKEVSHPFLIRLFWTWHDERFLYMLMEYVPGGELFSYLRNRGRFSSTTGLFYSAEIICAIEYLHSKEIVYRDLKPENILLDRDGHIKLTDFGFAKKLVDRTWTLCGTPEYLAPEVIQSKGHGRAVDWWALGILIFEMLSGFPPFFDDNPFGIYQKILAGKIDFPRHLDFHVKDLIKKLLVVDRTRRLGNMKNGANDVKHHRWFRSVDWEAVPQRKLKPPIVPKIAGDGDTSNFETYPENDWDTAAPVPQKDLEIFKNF
To be noted: at 0.1 µM.

The target in test [19] is T7, cAMP-dependent protein kinase catalytic subunit PRKX (Homo sapiens). To be noted: at 1 µM.
Test [20] has as its target Rho-associated protein kinase 1 (Homo sapiens) (UniProt Q13464). The settings on record: at 0.1 µM.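 Also: values are mean percent inhibition of ROCK1.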

One may read the inhibition as the drop in the measured response relative to a control, in per cent.

Chain of Protein kinase C theta type (Homo sapiens) (Q04759 whole entry, looked up): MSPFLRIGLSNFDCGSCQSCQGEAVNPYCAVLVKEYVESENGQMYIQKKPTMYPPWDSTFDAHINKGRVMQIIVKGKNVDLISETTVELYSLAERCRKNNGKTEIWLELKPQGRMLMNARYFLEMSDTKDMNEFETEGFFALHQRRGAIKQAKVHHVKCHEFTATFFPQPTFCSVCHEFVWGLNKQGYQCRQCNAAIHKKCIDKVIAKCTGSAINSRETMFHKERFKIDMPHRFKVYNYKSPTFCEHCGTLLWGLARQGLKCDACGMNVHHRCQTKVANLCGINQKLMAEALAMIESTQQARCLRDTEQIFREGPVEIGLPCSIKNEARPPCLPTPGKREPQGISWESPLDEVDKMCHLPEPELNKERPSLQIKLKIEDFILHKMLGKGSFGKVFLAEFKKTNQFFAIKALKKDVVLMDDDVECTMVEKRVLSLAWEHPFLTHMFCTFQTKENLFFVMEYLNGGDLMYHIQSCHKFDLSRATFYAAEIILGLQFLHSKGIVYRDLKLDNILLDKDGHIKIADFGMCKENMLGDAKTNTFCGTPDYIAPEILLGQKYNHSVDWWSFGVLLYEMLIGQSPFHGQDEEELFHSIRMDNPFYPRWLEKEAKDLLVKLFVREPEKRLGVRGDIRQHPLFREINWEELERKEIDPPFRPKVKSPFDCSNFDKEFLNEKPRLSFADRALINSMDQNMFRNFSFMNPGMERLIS
Chain of Rho-associated protein kinase 1 (Homo sapiens) (Q13464 2-1354 limits assumed): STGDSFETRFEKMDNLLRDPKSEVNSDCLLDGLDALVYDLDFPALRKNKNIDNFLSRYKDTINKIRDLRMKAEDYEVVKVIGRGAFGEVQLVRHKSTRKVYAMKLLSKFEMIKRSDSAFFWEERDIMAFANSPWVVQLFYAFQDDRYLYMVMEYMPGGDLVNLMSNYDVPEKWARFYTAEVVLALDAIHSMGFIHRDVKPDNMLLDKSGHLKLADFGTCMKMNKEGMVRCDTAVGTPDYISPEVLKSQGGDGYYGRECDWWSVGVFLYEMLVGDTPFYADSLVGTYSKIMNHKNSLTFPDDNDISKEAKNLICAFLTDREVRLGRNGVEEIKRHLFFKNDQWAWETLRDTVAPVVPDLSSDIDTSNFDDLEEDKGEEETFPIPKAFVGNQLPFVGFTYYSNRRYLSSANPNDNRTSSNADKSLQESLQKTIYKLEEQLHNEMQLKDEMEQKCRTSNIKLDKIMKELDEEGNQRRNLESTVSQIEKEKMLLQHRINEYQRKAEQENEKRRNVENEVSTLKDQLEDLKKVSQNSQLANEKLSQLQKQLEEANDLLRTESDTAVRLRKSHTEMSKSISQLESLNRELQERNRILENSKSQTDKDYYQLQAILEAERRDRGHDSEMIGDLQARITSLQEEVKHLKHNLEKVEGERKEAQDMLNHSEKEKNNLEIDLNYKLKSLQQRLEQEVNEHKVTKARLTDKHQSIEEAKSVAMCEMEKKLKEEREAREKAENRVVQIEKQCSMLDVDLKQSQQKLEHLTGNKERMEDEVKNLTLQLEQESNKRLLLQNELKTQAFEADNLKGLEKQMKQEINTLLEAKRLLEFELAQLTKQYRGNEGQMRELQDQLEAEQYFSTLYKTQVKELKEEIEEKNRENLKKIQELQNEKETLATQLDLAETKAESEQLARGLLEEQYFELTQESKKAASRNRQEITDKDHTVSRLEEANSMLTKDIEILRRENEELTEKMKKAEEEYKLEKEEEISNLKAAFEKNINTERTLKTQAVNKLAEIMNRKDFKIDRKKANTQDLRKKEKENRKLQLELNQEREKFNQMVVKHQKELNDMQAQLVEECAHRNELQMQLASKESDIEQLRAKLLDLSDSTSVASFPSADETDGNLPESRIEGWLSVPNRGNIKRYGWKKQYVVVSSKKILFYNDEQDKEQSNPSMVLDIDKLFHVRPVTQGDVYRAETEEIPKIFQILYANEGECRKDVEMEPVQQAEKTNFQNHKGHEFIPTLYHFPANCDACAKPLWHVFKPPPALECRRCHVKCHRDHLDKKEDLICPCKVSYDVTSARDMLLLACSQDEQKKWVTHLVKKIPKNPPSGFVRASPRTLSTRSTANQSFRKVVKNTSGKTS

On to `CCn1c(-c2nonc2N)nc2ccccc21`, for which the inhibition in test [1] worked out at 4.67%; in [2] it was 1.65%; in test [3], 6.6%; in [4], 1.58%; in [5], 6.38%; in test [6] it was 0.96%. Moreover, the inhibition in test [7] stood at 7.2%; in test [8] it was 2.23%; in test [9], 5.47%; in test [10], 2.41%; in [11] it was 4.37%; in [12] it was 2.15%. The inhibition in test [13] was found to be 3.93%; in test [14] it was 6.5%; in [15], 30.9%; in test [16], 26.9%; in test [17], 70.6%; in [18], 3.21%. Besides, the values for the inhibition in test [19] and in test [20] were 5.67% and 6.65%, respectively.
Take `Cc1ccc2c(-c3ccnc(Nc4ccccc4)n3)c(-c3ccc(F)cc3)nn2n1`: the inhibition in test [1] turned out to be 2.17%; in [2], 1.43%; in test [3], 3.68%; in test [4], 1.21%; in test [5], 1.16%; in [6], 1.79%. Moreover, the inhibition was determined as 12.3% in test [7]; 10.1% in [8]; 70.6% in test [9]; 24.6% in [10]; 87% in [11]; 18.6% in [12]. Also, the inhibition was 80.7% in test [13]; 1.32% in test [14]; 2.92% in test [15]; 3.01% in test [16]; 2.49% in [17]; 1.83% in test [18]. For the same compound, the inhibition was -0.36% in test [19] and 1.01% in test [20].

These data come from ChEMBL document CHEMBL1961873, “Compounds: GSK PKIS; Assays: Nanosyn kinase panel” (2012).
